Assay outcomes from PubChem BioAssay.
Shown are actives, neighbours in structure and some others; about 0.89% of the full set was active somewhere.
CBFb RUNX1 block: blocks binding between human CBF-beta and RUNX1; Q01196+Q13951; AlphaScreen CBFb-His/RUNX1-biotin binding, biochemical; Potency, µM (top dose mostly 59.8 µM), inactives show at the highest dose activity, negative = inhibition, actives largely listed as inhibitors; 230,000 tested, under 10 active; AID 1477; note: % of control where 0% means no effect
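AlphaScreen binding: CBFb-His and RUNX1-biotin (30 nM each) preincubated 20 min, compound added for 15 min, then nickel and streptavidin beads for 90 min, all at room temperature. Disruption of the interaction by any mechanism counts as activity.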
MBNL1-CUG inh: MBNL1-poly(CUG) RNA binding inhibition | Q9NR56 | TR-FRET MBNL1-His/biotin-(CUG)12 binding, 665/545 ratio | actives 0.036% (n = 280,000) | Potency, µM (series often up to 57.5 µM), for inactives: at the highest dose activity change, negative = inhibition, usual class: inhibitors | AID 2675; active = well fitted inhibition curve with a large enough effect in the signal ratio, with a control signal flat, not every such curve was filed as active; inconclusive = small, poorly fitted or top-dose-only effect, or effect the other way, or a change in a side signal; inactive = no such curve, though single readings can be large or run the other way; the % refers to the signal ratio; note: potency is the fitted concentration of half-maximal effect; % is set by controls: 0 for no effect and ±100 for the full control effect
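Inhibition of protein-RNA binding appears as loss of TR-FRET between terbium anti-His antibody on MBNL1-His and streptavidin-XL665 on biotin-(CUG)12. Activity is normalized to buffer-only and uninhibited-complex controls.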
Eya2 inh: Eya2 (human) phosphatase inhibition; O00167; recombinant Eya2, OMFP fluorescence dephosphorylation (OMFP is methylfluorescein phosphate); Potency, µM (doses to about 76.9 µM), for the others: at the highest dose activity, negative = inhibition, actives largely listed as inhibitors; actives 0.006% (n = 330,000); note: potency is the fitted concentration of half-maximal effect; % is set by controls: 0 for no effect and ±100 for the full control effect
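Eya2 protein (added as 0.2 uM solution) was preincubated with compound for 10 min at ambient temperature in 50 mM HEPES pH 7.5, 50 mM NaCl, 5 uM MgCl2, 0.05% BSA, 1 mM DTT. OMFP (added at 50 uM) then reacted 10 min; fluorescence read at 485/525 nm.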
L3MBTL1 block: blocks human L3MBTL1. AlphaScreen L3MBTL1–H3K9me1 peptide binding. Potency, µM (top dose mostly 57.1 µM), inactives show top-dose activity, negative = inhibition, hits mostly inhibitors. actives 0.66% (n = 230,000). AID 485360; note: potency is the fitted concentration of half-maximal effect; % is set by controls: 0 for no effect and ±100 for the full control effect; nearly all actives have a fitted effect of over 60% in size
Target sequence (Q9Y468 whole entry, looked up): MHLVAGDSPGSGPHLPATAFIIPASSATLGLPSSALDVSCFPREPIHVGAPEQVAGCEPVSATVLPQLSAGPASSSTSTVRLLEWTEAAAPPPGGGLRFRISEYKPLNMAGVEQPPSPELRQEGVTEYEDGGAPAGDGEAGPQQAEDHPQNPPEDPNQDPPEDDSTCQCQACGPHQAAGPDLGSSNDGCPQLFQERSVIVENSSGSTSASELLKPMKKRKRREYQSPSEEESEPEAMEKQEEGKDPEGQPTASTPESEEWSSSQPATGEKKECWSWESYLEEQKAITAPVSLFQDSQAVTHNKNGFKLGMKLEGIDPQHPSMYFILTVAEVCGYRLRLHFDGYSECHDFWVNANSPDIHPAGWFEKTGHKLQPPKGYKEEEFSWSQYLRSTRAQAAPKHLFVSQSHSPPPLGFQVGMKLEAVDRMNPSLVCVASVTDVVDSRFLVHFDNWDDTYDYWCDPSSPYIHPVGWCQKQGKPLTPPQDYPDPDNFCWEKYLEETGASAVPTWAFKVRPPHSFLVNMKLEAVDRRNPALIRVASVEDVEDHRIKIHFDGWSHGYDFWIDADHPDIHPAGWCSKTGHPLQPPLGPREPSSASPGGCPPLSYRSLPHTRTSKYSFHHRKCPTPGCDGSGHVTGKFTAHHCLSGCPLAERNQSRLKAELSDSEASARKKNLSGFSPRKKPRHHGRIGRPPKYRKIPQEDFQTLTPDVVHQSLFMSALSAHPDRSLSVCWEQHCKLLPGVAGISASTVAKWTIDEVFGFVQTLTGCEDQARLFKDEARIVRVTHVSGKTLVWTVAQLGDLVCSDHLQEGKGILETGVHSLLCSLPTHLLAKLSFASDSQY
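AlphaScreen assay: L3MBTL1 (50 nM final) was preincubated 30 min at room temperature with biotinylated H3(1-15)K9me1 peptide (75 nM final), then 30 min with library compounds; streptavidin donor and nickel chelate acceptor beads (10 ug/mL final) added, 30 min dark.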
CtBP-E1A inh: inhibitors of CtBP/E1A interaction; AlphaScreen GST-E1A/His-CtBP binding, 1536-well; stronger effect = lower value; activity change, % (test concentration not listed); actives 0.49% (n = 340,000); in the data active = activity change below about -65%; inconclusive = mostly about -30% to -63%; note: % is set by controls: 0 for no effect and ±100 for the full control effect
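AlphaScreen with 125 nM GST-E1A and 125 nM His-CtBP (5X stocks) in Tris pH 8.0, 300 mM NaCl, BSA, Tween 20, TCEP. Compounds preincubated 2 h at 37 deg C, then glutathione donor/nickel acceptor beads added for 1 h at 37 deg C in dark.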
Six1-Eya2 blk: Six1/Eya2 interaction inhibition. actives 0.56% (n = 360,000). AlphaScreen GST-Six1/His-Eya2 binding, biochemical; stronger effect = lower value. activity change, % (no concentration beside the values). AID 651725; in the data active = activity change below about -65%; inconclusive = mostly about -30% to -63%; note: % is set by controls: 0 for no effect and ±100 for the full control effect
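AlphaScreen with GST-Six1 and His-Eya2 (5X mix: 250 nM and 500 nM), glutathione donor and nickel acceptor beads; buffer 50 mM Tris pH 8.0, 300 mM NaCl, 1 mM TCEP; 1 h at 37 C in the dark.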
Numbers without * were called inactive; ? = inconclusive; . = not tested or not shown; [ ] = dose if it differs, or a comment. Unless noted, calls come from the whole dose curve; as a rule, active = well fitted curve in the direction sought with a large enough effect; inconclusive = small, poorly fitted or top-dose-only effect, or another doubt; inactive = no such curve, though single readings can be large; an effect the other way counts as inactive or inconclusive.

SMILES | CBFb RUNX1 block | MBNL1-CUG inh | Eya2 inh | L3MBTL1 block | CtBP-E1A inh | Six1-Eya2 blk
Oc1[nH]c2ccccc2c1N=Nc1ccccn1 | . | . | . | . | 6 | 0
O=C(Nc1nc2ccc(F)cc2s1)c1ccccn1 | ? | 36% | -17% | . | -92* | -77*
O=C(Oc1ccc(Br)cc1C(=S)N1CCOCC1)c1ccc([N+](=O)[O-])cc1[N+](=O)[O-] | . | ? | 6% | . | ? | -94*
COc1ccc(Cl)cc1NC(=O)CN1C(=O)NC(Cc2c[nH]c3ccccc23)C1=O (stereo not drawn) | . | . | -6% | -3% | 0 | 0
O=C(O)c1cc(-c2ccc(/C=c3\sc4nc5ccc(Br)cc5n4c3=O)o2)ccc1Cl | . | 6% | 3% | 28µM* | . | .
O=C(NNC(=S)NC(=O)c1cccnc1)c1ccc(F)cc1 | -1% | . | 20% | 15% | -3 | -1
CC1CCN(c2ccc(NC(=O)Cc3ccccc3)cc2)CC1 | 10% | -3% | 5% | 1% | -1 | -23
Cc1ccc(S(=O)(=O)N2CCOCC2)cc1NC(=O)CSCc1c(C)noc1C | . | . | -3% | -4% | 1 | 1
COc1cc(NC(=O)CN2C(=O)COc3ccc(S(=O)(=O)N4CCCC4)cc32)cc(OC)c1 | . | -1% | -3% | . | -77* | ?
COCc1cc(CN2CCN(C)CC2)c(O)c2ncccc12 | 2% | 20% | 3% | . | -93* | -92*
Brc1ccccc1/C=N/Nc1ccc2ccccc2n1 | 10% | -3% | 1% | 3% | 9 | -6
Cc1cc(C=O)c(C)n1-c1ccc(Cl)c(C(=O)O)c1 | ? | -6% | -5% | 4µM* | 4 | ?
CC(C)(Oc1ccc(Cl)cc1)C(=O)OCC(=O)NCCc1ccccc1 | . | -6% | -6% | . | 15 | 11
COc1ccc(-n2sc3c(c2=S)-c2cc(OC)ccc2NC3(C)C)cc1 | ? | 10% | 4% | 32µM* | -2 | -17
COc1ccc(Cn2c(-c3ccc(Br)cc3)c[n+]3ccccc23)cc1 | -3% | -6% | -3% | 9% | -23 | -1
Oc1c(Br)cc(/C=N/n2c(-c3ccccc3)n[nH]c2=S)c(Br)c1O | . | 22% | 12% | 0.79µM* | . | .
Cc1cc(C)cc(N=Cc2ccc([N+](=O)[O-])s2)c1 | 6% | 11%[11.5 µM] | 2% | 8.9µM* | ? | ?
O=C(NCc1ccco1)C1CC2CCC1C2 (stereo not drawn) | -4% | -3% | -8% | . | ? | -70*
O=C(Nc1cccc2cccnc12)c1ccccc1Br | . | . | . | . | 14 | 24
COC(=O)c1ccc(Oc2coc3cc(OCc4ccc([N+](=O)[O-])cc4)ccc3c2=O)cc1 | 1% | 2% | 3% | -8% | 4 | 4
CC(=O)Nc1cccc(C(=O)/C=C/c2ccco2)c1 | -28% | 22% | -6% | -6% | 4 | -3
O=C(CN1CC(c2ccccc2)CC1=O)N/N=C/c1cc(Br)ccc1O (stereo not drawn) | -7% | 27% | -5% | -11% | -90* | -84*
Cc1[nH]n(-c2ccccc2)c(=O)c1N=Nc1c(O)cc(S(=O)(=O)N(C)C)c2ccccc12 | . | . | 12% | 7.9µM* | -11 | -17
O=[N+]([O-])c1cc(/C=N/Nc2nc3ccccc3[nH]2)c(O)cc1O | 0% | ? | -8% | ? | -99* | -97*
Cc1c(CC(=O)O)c(=O)oc2cc3occ(-c4ccccc4)c3cc12 | . | -3% | -5% | . | 0 | -3
COc1ccc2cc(C(=O)N3CCN(Cc4ccc5c(c4)OCO5)CC3)[nH]c2c1 | . | -3% | -1% | . | -97* | 16
O=C(O)CCN1C(=O)/C(=C\c2ccncc2)SC1=S | -1% | 10% | -10% | 7% | . | 1
